In the library only some 20% were active in any assay of this set; here they are far more common.
HCMV inh: human cytomegalovirus inhibition; HFF cells, HCMV-luciferase reporter, 72 h; stronger effect = lower value; activity change, negative = inhibition, % at 57.5 µM; 4.5% of 410,000 active; in the data active = activity change below about -60%; inconclusive = no clear call, values can overlap the other calls; inactive = above about -39%; note: % is set by controls: 0 for no effect and ±100 for the full control effect
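Human foreskin fibroblasts infected with luciferase-reporter HCMV at MOI 1 PFU/cell, compounds at two doses. Luciferase measured 72 h post infection; normalized to buffer-only basal and Salinomycin (10uM) controls.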
CHX counter: counter-screen for Shiga toxin inhibitors: cycloheximide protein synthesis inhibition; cell reporter, cycloheximide protein synthesis inhibition counterscreen; 12% of 300,000 active; AID 2314; max response, %; in the data active = max response mostly above about 13%, no sharp cut-off; inactive = mostly below about 14%; note: read at 38.3 µM for the half of the compounds with a filed dose; 0% is about no effect
Pf growth 48h: P. falciparum growth inhibition at 48 hours (one generation) | P. falciparum luciferase growth in erythrocytes, 48 h | Potency, µM (highest dose often 28.7 µM), for the others: at the top dose activity change, negative = inhibition, hits mostly inhibitors | 5.9% of 310,000 active | AID 504832; note: potency is the fitted concentration of half-maximal effect; % is set by controls: 0 for no effect and ±100 for the full control effect
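Growth was read as firefly luciferase luminescence after a 48 h, 37 C, 5% CO2 exposure of compounds to reporter-bearing P. falciparum cultures (0.1% parasitemia, 2% hematocrit final) in Albumax-supplemented RPMI 1640.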
Shiga toxin inh: Shiga toxin inhibition; 9.2% of 290,000 active; AID 2315; inhibition, % at 38.7 µM; Vero cells, Shiga toxin protein synthesis inhibition reporter; in the data active = inhibition mostly above about 28%, no sharp cut-off; inactive = mostly below about 43%; note: 0% is about no effect
Pf growth 96h: P. falciparum growth inhibition at 96 hours; P. falciparum luciferase reporter growth, 96 h; 6.9% of 320,000 active; Potency, µM (highest dose often 28.7 µM), without a hit: top-dose activity change, negative = inhibition, most hits filed as inhibitors; AID 504834; note: potency is the fitted concentration of half-maximal effect; % is set by controls: 0 for no effect and ±100 for the full control effect
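Cell-based qHTS: luciferase-tagged P. falciparum in erythrocytes (2% hematocrit, 0.05% parasitemia final) incubated with compounds for 96 hours, 37 C, 5% CO2; luciferase detection reagent then added and luminescence measured.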
* marks the source's active call; other numbers are inactive results; ? = inconclusive; nt = no result given; + = active, no number. Unless noted, calls come from the whole dose curve; as a rule, active = well fitted inhibition curve with a large enough effect; inconclusive = small, poorly fitted or top-dose-only effect, or another doubt; inactive = no such curve, though single readings can be large or run the other way.

SMILES	HCMV inh	CHX counter	Pf growth 48h	Shiga toxin inh	Pf growth 96h
CC(=O)c1ccc(NC(=S)NC(C)c2ccc(Cl)cc2Cl)cc1 (stereo not drawn)	22.4	-2.6	2.33µM*	-4.3	?
COc1ccccc1N1CCN(/N=C/c2cccc(Cl)c2)CC1	48.4	38.2*	110.0%	151.4*	?
CCNC(=O)C1(C)CCCN1C(=O)c1cc(C)on1 (stereo not drawn)	0.8	nt	nt	nt	nt
Cc1cn([C@H]2C[C@H](O)[C@@H](CNC(=O)[C@H](N)C3CC3)O2)c(=O)[nH]c1=O	30.5	nt	nt	nt	nt
CCOC(=O)[C@]12Cc3c(cc(OC)c(OC)c3OC)[C@H]1N(C(C)C)C(=O)c1cc(OC)ccc12	-99.6*	nt	nt	nt	nt
O=C(NCCN1CCN(C(=O)c2ccc(Br)cc2)CC1)c1ccc(Br)cc1	-66.3*	-1.5	-0.8%	-11.3	5.8%
COc1ccc(C2CC(c3ccccc3)=NN2S(=O)(=O)c2ccccc2)c(OC)c1 (stereo not drawn)	-37.0	-4.2	?	12.4	0.0%
CC1=NN(c2ccccc2)C(=O)/C1=C\C=C\c1ccccc1	-97.6*	-4.1	?	-2.7	11.7µM*
COc1ccc(/C=C/C(=O)Oc2ccc(C=O)cc2OC)cc1	40.9	nt	nt	nt	nt
C=CC[C@@H](CC(=O)NCCO)C(=O)N[C@@H](C)COC(=O)[C@H](CC=C)CC(=O)OC(C)(C)C	-11.5	nt	nt	nt	nt
O=C(COc1ccc(Br)cc1CO)Nc1ccc(S(=O)(=O)N2CCCC2)cc1	?	nt	9.28µM*	nt	?
Cc1c(C(=S)NC(=O)C2CC2)c(=O)n(-c2ccccc2)n1C	-20.8	7.3	-29.9%	-7.6	14.7µM*
Cc1cc(C(=O)Nc2ccc3c(c2)OCO3)cs1	143.9	38.7*	183.9%	58.0*	15.2%
COc1ccc([C@H]2CC(=O)C=C(c3ccc(Oc4ccccc4)cc3)C2)cc1OC	-63.9*	nt	?	nt	?
COc1cccc2cc(C(=O)N3CCN(c4ccccn4)CC3)c(=O)oc12	-18.9	32.0*	17.6%	35.4	nt
CCc1cc2c3c(c1)C1(C(=O)N3C(C)(C)CC2C)C(C#N)=C(N)N2C(=C1C#N)Nc1ccccc12 (stereo not drawn)	?	-2.2	9.28µM*	-7.2	-9.8%
COc1ccc(/C=N/NC(=O)C2C(C=C(Cl)Cl)C2(C)C)c(OC)c1 (stereo not drawn)	-32.1	-2.7	7.3%	-5.8	-6.4%
Fc1cccc(Cl)c1CSc1ccc(-c2cccnc2)nn1	-14.7	35.5*	27.3%	143.3*	?
COc1cc(Br)c(C2CC(=O)Nc3cc(OC)c(OC)c(OC)c32)cc1OC (stereo not drawn)	16.9	nt	nt	nt	nt
C=C(C)C(=O)OCCOCC	nt	-4.2	nt	-2.4	nt
CCOC(=O)c1c(NC(=O)COC(=O)c2ccc(O)cc2)sc(C(=O)N(C)C)c1C	0.0	5.4	11.7µM*	12.2	?
Cc1ccc(C(=O)C(C)OC(=O)Cn2cnc3c2c(=O)n(C)c(=O)n3C)cc1 (stereo not drawn)	-8.6	nt	?	nt	11.8%
O=C(Nc1ccc(-c2nnco2)cc1)c1ccccc1	31.6	13.5*	41.6%	68.5*	17.5%
COc1cccc(/C=C/C(=O)NNC(=O)CCN2CCN(Cc3ccccc3)CC2)c1	0.0	0.7	-39.0%	-3.1	-43.7%
C=CCn1c(NC(=O)c2ccccc2)nc2ccccc21	37.5	42.7*	?	52.8*	11.7µM*
SMILES	HCMV inh	CHX counter	Pf growth 48h	Shiga toxin inh	Pf growth 96h
CN(C)c1ccccc1C(=O)N1CCC(n2nccc2NC(=O)C2CC2)CC1	-37.1	-5.7	?	-2.3	-14.3%
CN(Cc1ccccc1)C(=S)NC(=O)C1CCCCC1	-8.9	28.3*	4.4%	46.0	?
COc1cccc(NC(=O)C(C)SCc2ccccc2)c1 (stereo not drawn)	-22.0	22.5*	13.3%	44.3*	-6.5%
COc1cc(OC)cc(C(=O)Nc2ccc(Cn3ccnc3)cc2)c1	6.6	15.1*	?	25.2	22.0%
CCN(Cc1cnn(C)c1)C(=O)CC1C(=O)NCCN1Cc1cccc(OC)c1OC (stereo not drawn)	74.2	1.1	4.5%	-14.1	19.7%
CCCCn1c(NC(=S)Nc2ccccc2)nc2ccccc21	-12.6	12.1	5.22µM*	-15.1	?
O=C(/C=C/c1ccc(Cl)cc1)N1CCN(c2ccccn2)CC1	11.7	-4.2	-0.5%	-2.2	-11.3%
CC(=O)Nc1nc2ccc(C(=O)NC3CCCCC3)cc2s1	26.0	9.0	?	23.0	11.1%
COc1ccc2sc3ccccc3c(=O)c2c1OC	49.4	33.6*	122.1%	71.4*	56.4%
C[C@@H]1CCC[C@]2(C)CCCC[C@@]12O	nt	-2.9	nt	-5.1	nt
COC(=O)[C@H](CC(C)C)NC(=O)Cn1cnc2c(OCc3ccccc3)ncnc21	35.3	nt	nt	nt	nt
CCOC(=O)c1c(NC(=O)CN2CCOCC2)sc2c1CCCC2	24.9	-4.8	nt	-19.4	nt
O=C(C1COc2ccccc2O1)N1CCN(c2nc3c(F)cccc3s2)CC1 (stereo not drawn)	-34.7	nt	nt	nt	nt
COc1ccc(NC(=O)c2sc3nc(C)c(C(=O)Nc4ccc(C)cc4C)c(-c4cccs4)c3c2N)cc1	-11.4	nt	nt	nt	nt
Cc1ccc(OC(F)F)c(NC(=O)Nc2cccc(C(F)(F)F)c2)c1	-99.0*	10.9	?	17.7	nt
O=C(N1CCC[C@@H]1c1noc2ccccc12)C(F)(F)F	-9.1	nt	nt	nt	nt
COC(=O)c1ccccc1NC(=O)CSc1nc2sc3c(c2c(=O)[nH]1)CCCC3	32.2	-3.8	nt	1.7	nt
CC(C)(C)c1ccc(C(=O)Nc2ccc(S(=O)(=O)Nc3cnc4ccccc4n3)cc2)cc1	-70.5*	-2.1	13.1µM*	3.5	9.4%
COc1ccc(Cl)cc1Nc1nc(-c2sc(NC(=O)C(C)(C)C)nc2C)cs1	-90.3*	11.9	10.4µM*	13.2	1.65µM*
CCOc1cccc(C2C(C(=O)c3ccco3)=C(O)C(=O)N2c2nnc(C)s2)c1 (stereo not drawn)	31.0	nt	-3.5%	nt	?
Cc1ccc(C(C)C)c(OC(=O)/C=C/c2ccccc2)c1	24.9	4.6	-16.7%	-7.7	22.6%
Cc1cccc(C)c1NC(=O)C(C(C)C)N1C(=O)C(=O)c2ccccc21 (stereo not drawn)	32.6	nt	nt	nt	nt
CCOc1ccc(N(CC(=O)N2CCCCC2)S(=O)(=O)c2ccc(Cl)cc2)cc1	14.7	-7.1	?	20.9	-15.9%
O=C1NC[C@@H](CCCCN2CCN(CCC3CCCCC3)C(=O)C2=O)N(Cc2ccccc2)C1=O	38.3	nt	nt	nt	nt
Cc1ncc(CO)c(CO)c1OCC(O)CN1CCN(c2ccc(F)cc2)CC1 (stereo not drawn)	-34.3	nt	nt	nt	nt
SMILES	HCMV inh	CHX counter	Pf growth 48h	Shiga toxin inh	Pf growth 96h
COc1cccc2c1ncc1c(-c3ccc(C)cc3)nn(-c3ccc(F)cc3)c12	-0.8	nt	nt	nt	nt
COc1ccc(-c2noc(CN(C)C(=O)CCN3C(=O)[C@H]4CC=CC[C@H]4C3=O)n2)cc1	-8.1	6.0	?	13.2	?
COc1ccc(CNC(=O)c2ccc(C)cc2)cc1	nt	23.8	nt	39.2*	nt
Cn1cnnc1SCC(C)(C)NS(=O)(=O)c1ccc(Cl)cc1	7.6	-3.1	1.2%	-14.1	?
Nc1nc(Nc2ccccc2)nc(C(F)(F)F)n1	7.1	30.0*	40.4%	47.3	7.38µM*
CCOC(=O)c1noc2ncn(CC(=O)Nc3cccc(Cl)c3)c(=O)c12	4.3	nt	nt	nt	nt
Cc1ccc(S(=O)(=O)NC(C(=O)OCC(=O)NC2CCS(=O)(=O)C2)C(C)C)cc1 (stereo not drawn)	-2.0	-1.4	14.3%	17.0	10.4µM*
N/C(=N\c1nc(CSc2ccc(Cl)cc2)cc(=O)[nH]1)Nc1cccc2ccccc12	-72.6*	-2.7	nt	18.7	?
O=C(NCCCn1ccnc1)c1cc(C2CC2)on1	17.0	-3.5	1.3%	9.4	10.4µM*
